Screen size: about 410,000 compounds; about 5,100 (1.2%) were called active. Where a call stands in place of a potency, no number is given. Inconclusive results (about 8%) are left out. The call rests on the fitted dose curve; tested in HEK293T cells. The sample as a whole holds a higher share of actives than the screen did.
Potency means the concentration at half of the fitted maximal effect.

A short description of this test: High Throughput Screening for Foot and Mouth Disease Virus Antivirals. Further: nearly all actives have a fitted effect of over 45% in size. As to conditions: FMDV antiviral cell-based qHTS; series mostly up to 57.9 µM. (qHTS replaces the single test concentration by a dilution series.)
As to `Cn1cnc(C(F)(F)F)c1-c1ccc([N+](=O)[O-])cc1`, the Potency entry was “inactive”. The value for `O=C(COc1ccc2ccc(=O)oc2c1)NCC(O)c1ccccc1` (stereo not drawn) was “inactive”. As for `COCC(C)NS(=O)(=O)c1ccc(N2CCCCS2(=O)=O)cc1` (stereo not drawn), the entry is “inactive”; as for `O=C(c1csnn1)N1CCC[C@@]2(CCN(Cc3nccs3)C2)C1`, “inactive”; as for `CC(C)CCOc1ccc(C(=O)C[N+]2(C)CCOCC2)cc1`, “inactive”. For `Nc1nc2c(nc(Cl)n2C2OC(CO)C(O)C2O)c(=O)[nH]1` (stereo not drawn), the Potency entry was “inactive”.

Consider `CCc1ccccc1NC(=O)CSc1nc(C)c(C(=O)Nc2ccccc2)c(-c2ccc(Cl)cc2)c1C#N`, for which the Potency result is “inactive”.

For `CC1CCCN(Cc2nc3c(c(=O)n(C)c(=O)n3C)n2CC(=O)c2ccccc2)C1` (stereo not drawn), the Potency entry was “inactive”. As for `CC(C)(CNC(=O)Cc1ccc(Cl)cc1Cl)N1CCOCC1`, the entry is “inactive”; as for `O=C(CCl)N(Cc1cccc([N+](=O)[O-])c1)c1cccc(Cl)c1`, 28.2 µM (active). As to `CC1C(=O)N(Cc2ccccc2)c2ccccc2N1C(=O)c1ccccc1` (stereo not drawn), the Potency was 31.6 µM (active). The value for `CCOC(=O)c1cc2c(=O)n3ccccc3nc2n(CC2CCCO2)c1=NC(=O)c1ccccc1F` (stereo not drawn) was “inactive”; that for `Cc1ccc(C)c(OCC(=O)Nc2sc3c(c2C#N)CCCC3)c1C` was “inactive”; that for `O=C(Nc1ccc(CSc2ccccc2)cc1)c1ccc(CN2CCOCC2)cc1` was 5.01 µM (active). The value for `CSCCC(NS(=O)(=O)c1ccc(C)cc1)C(=O)NCCc1c[nH]c2ccccc12` (stereo not drawn) was “inactive”; that for `COc1cccc(CN(C)CC(=O)NCc2ccccc2Cl)c1OC` was “inactive”. As for `COc1ccc(CN2CCC3(CCC(CNC(=O)c4ccco4)O3)CC2)cc1OC` (stereo not drawn), the Potency result was “inactive”.

As for `CCCCN(CC)CCCNC(=O)CS(=O)(=O)Cc1nc(-c2cccc(OC)c2)oc1C`, the Potency result is “inactive”. The value for `CC(=O)N1CCC(C(=O)Nc2nc(-c3ccccc3)ns2)CC1` was 2.82 µM (active); that for `CCOc1ccc(C(=O)Nc2ccc3nc4c(c(Nc5ccccc5OC)c3c2)CCCC4)cc1` was “inactive”. The value for `CCNc1ncc2nc(CCc3ccccc3)c(=O)n(-c3ccc(OC)cc3)c2n1` was “inactive”; that for `Cn1nccc1C(=O)NCC1CCC2(CCN(Cc3c(O)ccc4ccccc34)CC2)O1` (stereo not drawn) was “inactive”. Take `Cc1cnc(-n2ncc(C(=O)N3CCN(C(C)C)CC3)c2-c2ccco2)nc1-c1ccc(F)cc1`: the Potency result is “inactive”. The value for `Cc1ccc(C)c(N2CCN(C(=O)Cn3nc(C)c4sc5ccccc5c4c3=O)CC2)c1` was “inactive”; that for `COCCN(C(=O)CCC(=O)Nc1ccccn1)C(C(=O)NCCC(C)C)c1ccc(OC)cc1` (stereo not drawn) was “inactive”. As for `Cc1ccccc1-c1nc(CS(=O)(=O)CC(=O)Nc2cc(Cl)cc(Cl)c2)c(C)o1`, the entry is “inactive”; as for `O=c1c(-c2ccc(F)c(F)c2)nc2cncnc2n1-c1ccccc1`, “inactive”; as for `COc1ccccc1-n1nnnc1S(=O)(=O)Cc1ccc(Cl)cc1`, 10 µM (active).
